{"source": "paper doi:10.1101/2024.03.05.583629", "data": [{"biological_target": "pT7_6His-AlfaTag-HOXD13 (human, UniProt P35453 263-343)", "sequence (P35453 263-343)": "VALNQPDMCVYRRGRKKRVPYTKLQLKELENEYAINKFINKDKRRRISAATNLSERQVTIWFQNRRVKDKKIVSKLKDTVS", "assay": "PADIT-seq", "conditions": "dsDNA, one strand shown", "units": {"binding signal": "log2FC"}, "values": [{"sequence": "CTCGAGGATATCAAGATCTGGCCTCGGCCGACTAAAAGGAACCTCTAGCTAGCCGACTCACTATAGGGATAATCGCCCTGAGCAAAGACC", "binding signal": "-0.753 ± 0.121"}, {"sequence": "CTCGAGGATATCAAGATCTGGCCTCGGCGCGTGGCGAGGAACCTCTAGCTAGCCGACTCACTATAGGGATAATCGCCCTGAGCAAAGACC", "binding signal": "-0.862 ± 0.192"}, {"sequence": "CTCGAGGATATCAAGATCTGGCCTCGGCATTTTAAAAGGAACCTCTAGCTAGCCGACTCACTATAGGGATAATCGCCCTGAGCAAAGACC", "binding signal": "2.49 ± 0.0611"}, {"sequence": "CTCGAGGATATCAAGATCTGGCCTCGGCCTCGTAAAAGGAACCTCTAGCTAGCCGACTCACTATAGGGATAATCGCCCTGAGCAAAGACC", "binding signal": "3.09 ± 0.0876"}, {"sequence": "CTCGAGGATATCAAGATCTGGCCTCGGCATTTTATGTGGAACCTCTAGCTAGCCGACTCACTATAGGGATAATCGCCCTGAGCAAAGACC", "binding signal": "2.99 ± 0.0772"}, {"sequence": "CTCGAGGATATCAAGATCTGGCCTCGGCTTTTTACATGGAACCTCTAGCTAGCCGACTCACTATAGGGATAATCGCCCTGAGCAAAGACC", "binding signal": "2.12 ± 0.0858"}, {"sequence": "CTCGAGGATATCAAGATCTGGCCTCGGCCGCGTAAAAGGAACCTCTAGCTAGCCGACTCACTATAGGGATAATCGCCCTGAGCAAAGACC", "binding signal": "1.44 ± 0.0853"}, {"sequence": "CTCGAGGATATCAAGATCTGGCCTCGGCTTTTTAAACGGAACCTCTAGCTAGCCGACTCACTATAGGGATAATCGCCCTGAGCAAAGACC", "binding signal": "1.28 ± 0.101"}, {"sequence": "CTCGAGGATATCAAGATCTGGCCTCGGCTTTTTACTAGGAACCTCTAGCTAGCCGACTCACTATAGGGATAATCGCCCTGAGCAAAGACC", "binding signal": "3.21 ± 0.0865"}, {"sequence": "CTCGAGGATATCAAGATCTGGCCTCGGCGTTTTAGTCGGAACCTCTAGCTAGCCGACTCACTATAGGGATAATCGCCCTGAGCAAAGACC", "binding signal": "-0.506 ± 0.12"}]}]}
